# Assay results reported in PubChem BioAssay.
# Results filed as inconclusive are left out. Active and inactive are the calls of the source.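 Rule for the calls, unless noted: active = viability at or under a set limit in both replicates, limit being median viability minus 3 SD (cut at about 48% in these data, passing the limit was not always enough); inconclusive = at or under the limit in just one replicate; inactive = at or above the limit in both replicates.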
# Assays:
# [1] = Her2 expression decrease, cell viability multiplex – SKBR3 breast tumor cells, AlphaScreen, ATP viability, primary screen (AID 461;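 active = Her2 level under about 52% in both replicate screens, with viability over 70% of control, limit read from the data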;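 for Her2 level: lower value means less Her2 protein in the cells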;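 for viability: percent of carrier control wells set as 100% viability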); conditions: SKBR3 Her2 protein level, 18-24 h, measured here: SKBR3 viability, ATP luminescence, at 10 µM
# [2] = target: Receptor tyrosine-protein kinase erbB-2 (Homo sapiens) (UniProt P04626); experiment: as above; conditions: 18-24 h, at 10 µM, stronger effect = lower value
# [3] = reduced viability of SK-BR-3 breast cancer cells – cell-based, 24 h, human, pilot screen (AID 572;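 active = viability at or below 10% of carrier control in both of two separate runs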;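 note: compound exposure lasted between 18 and 24 h rather than exactly 24 h; 100% = carrier-treated control wells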); conditions: SK-BR-3 viability, CellTiter-Glo luminescence, at 10 µM, stronger effect = lower value
# [4] = HUVEC growth inhibition – cell-based, human, primary screen (AID 575;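 active = viability at or below 30% in both replicate assays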;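 note: 100% = median of untreated cell wells with 0.1% DMSO on each plate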); conditions: HUVEC proliferation, CellTiter-Glo luminescence, 72 h; at 10 µM; stronger effect = lower value
# [5] = H69AR cell proliferation blockers – human, duplicate replicates, primary screen (AID 580); conditions: H69AR lung tumor cells viability, ATP luminescence, 72 h; at 10 µM; stronger effect = lower value;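 note: 100% = mean luminescence of untreated wells and 0% = no signal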
# [6] = MRP1 drug-resistance reversers in H69AR cells – cell-based, doxorubicin co-treatment, pilot screen (AID 601;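 active = viability loss from added drug above about 55%, and viability with drug at most 40%, in both replicates, limit read from the data, passing the limit was not always enough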); conditions: CellTiter-Glo, 72 h, at 10 µM; for differential viability (reversal): stronger effect = higher value
# [7] = yeast transport mutant growth inhibition pilot in 384-well plates, post-Golgi transport modulator project (AID 636; in the data active = inhibition above about 31%); conditions: absorbance 615 nm, about 18 h, stronger effect = higher value
# [8] = growth suppression of yeast trafficking mutant, preliminary HTS, modulators of trafficking downstream of Golgi apparatus project, 1536-format plate, OD 615 nm (AID 637; in the data active = inhibition above about 30%); conditions: yeast transport mutant growth, absorbance 615 nm, 18 h; stronger effect = higher value
# [9] = S. cerevisiae growth inhibition in permissive medium (OD615), pilot counter-assay for S. cerevisiae lifespan shortening project, permissive growth control (AID 705;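 active = growth inhibition above 25% in both replicates, a cutoff set 3 SD above the mean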); conditions: OD615, 24 h, at 10 µM, stronger effect = higher value
# [10] = S. cerevisiae growth inhibition in restrictive medium, OD615, pilot screen, restrictive growth control, yeast lifespan reduction project (AID 706;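 active = growth inhibition above a set limit, 3 SD over mean compound inhibition, in both replicates, cut at about 43% in these data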;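 note: modified DeaD lifespan yeast strain shifted to restrictive glucose medium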); conditions: OD615, 48 h, at 10 µM, stronger effect = higher value
# [11] = doxorubicin toxicity protection in MRP-1 cells – H69AR cells, CellTiter-Glo, duplicate, MRP-1 activator project, pilot screen (AID 807;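 active = viability increase at or above a cutoff of the median across tested compounds plus 3 SD, cut at about 8.5% in these data, passing the limit was not always enough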;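 note: compound pretreatment 18-22 h then 72 h combined with doxorubicin; 0% = doxorubicin alone and 100% = vehicle without doxorubicin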); conditions: H69AR viability with doxorubicin, CellTiter-Glo luminescence; at 10 µM; stronger effect = higher value
# [12] = viability of HCT116 without oncogenic beta-catenin – human colon tumor cells, pilot screen (AID 823;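 active = cell viability at or below a set limit in both duplicate runs, the limit being the all-compound median minus 4 SD, cut at about 23% in these data, passing the limit was not always enough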;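 note: 0% = wells killed by 20 µM Hyamine and 100% = untreated DMSO cell wells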); conditions: HCT116 beta-catenin knockout viability, CellTiter-Glo, 60 h; at 10 µM; stronger effect = lower value
# [13] = viability of PTEN-null HCT116 cells – cell-based, HCT116 clonal line, CellTiter-Glo, pilot screen (AID 824;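 active = viability at or below 27.92% in each of two runs, the all-compound median minus 4 SD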;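 note: 0% = 20 µM Hyamine control and 100% = vehicle cell control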); conditions: HCT116 PTEN-deleted viability, 60 h, at 10 µM, stronger effect = lower value
# [14] = RAM pathway blockade in budding yeast – dse1pr::URA3 reporter, 5-FOA selection, pilot screen (AID 869;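 active = inhibition over a set limit, the all-compound mean plus 3 SD, in both replicate runs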;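 note: 0% = DMSO wells with no growth and 100% = 10 µM 1-NA-PP1 with full growth; RAM network block rescues cells from 5-FOA so hits raise OD615 growth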); conditions: S. cerevisiae dse1pr::URA3 5-FOA growth, OD615, 2 d; at 10 µM; stronger effect = higher value; strain carries analog-sensitive mutant Cbk1 kinase
# [15] = H69AR cells + 2 uM doxorubicin, measured here: viability with 2 uM doxorubicin, stronger effect = lower value
# [16] = H69AR cells, compound alone cytotoxicity
# Receptor tyrosine-protein kinase erbB-2 (Homo sapiens), sequence (P04626 whole entry, looked up): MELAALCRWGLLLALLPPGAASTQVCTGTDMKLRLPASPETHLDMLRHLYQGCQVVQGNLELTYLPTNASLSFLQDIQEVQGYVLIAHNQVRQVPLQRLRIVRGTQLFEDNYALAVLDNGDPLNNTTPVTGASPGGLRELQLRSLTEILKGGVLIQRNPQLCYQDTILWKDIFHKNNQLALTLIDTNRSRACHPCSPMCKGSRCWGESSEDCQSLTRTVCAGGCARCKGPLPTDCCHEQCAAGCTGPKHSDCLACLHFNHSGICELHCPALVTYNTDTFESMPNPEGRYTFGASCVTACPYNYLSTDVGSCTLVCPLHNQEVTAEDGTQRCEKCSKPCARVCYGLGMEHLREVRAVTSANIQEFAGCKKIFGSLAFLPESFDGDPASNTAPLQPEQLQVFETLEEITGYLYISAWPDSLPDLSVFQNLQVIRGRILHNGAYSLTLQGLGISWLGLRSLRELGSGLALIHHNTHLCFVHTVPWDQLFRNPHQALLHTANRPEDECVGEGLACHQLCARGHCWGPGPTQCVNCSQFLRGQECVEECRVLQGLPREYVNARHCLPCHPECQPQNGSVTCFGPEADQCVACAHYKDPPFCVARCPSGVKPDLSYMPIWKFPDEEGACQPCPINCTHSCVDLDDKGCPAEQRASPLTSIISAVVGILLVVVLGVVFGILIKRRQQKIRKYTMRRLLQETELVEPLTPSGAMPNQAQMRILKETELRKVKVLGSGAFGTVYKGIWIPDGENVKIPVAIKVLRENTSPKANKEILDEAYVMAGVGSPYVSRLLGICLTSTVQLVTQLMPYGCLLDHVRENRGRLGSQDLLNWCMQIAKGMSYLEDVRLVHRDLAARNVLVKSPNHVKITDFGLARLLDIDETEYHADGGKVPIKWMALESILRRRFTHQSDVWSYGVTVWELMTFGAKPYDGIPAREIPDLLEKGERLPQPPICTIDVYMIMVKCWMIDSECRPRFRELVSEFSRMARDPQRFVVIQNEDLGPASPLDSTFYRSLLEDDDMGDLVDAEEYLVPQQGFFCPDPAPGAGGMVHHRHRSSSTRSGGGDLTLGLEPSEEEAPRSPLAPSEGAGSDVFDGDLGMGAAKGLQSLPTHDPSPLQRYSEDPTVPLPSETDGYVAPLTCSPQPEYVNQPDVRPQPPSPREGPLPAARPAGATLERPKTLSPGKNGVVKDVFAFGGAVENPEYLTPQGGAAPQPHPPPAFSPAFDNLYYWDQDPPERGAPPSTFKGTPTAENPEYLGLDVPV
SMILES,viability [1],Her2 level [2],viability [3],viability [4],viability [5],differential viability (reversal) ([6]; H69AR cells + 2 uM doxorubicin),"viability [6, 15]","viability [6, 16]",inhibition [7],inhibition [8],growth inhibition [9],growth inhibition [10],viability increase [11],viability [12],viability [13],inhibition [14]
COC(=O)c1cc2ccsc2n1CC(=O)N(C)c1ccccc1,89.5%,94.5% (inactive),89.5% (inactive),90.2% (inactive),84.2% (inactive),0.29% (inactive),84%,84.2%,0.26% (inactive),-1.83% (inactive),–,–,–,–,–,–
c1ccc(-c2n[nH]c3ccccc23)cc1,118%,85% (inactive),118% (inactive),84.9% (inactive),103% (inactive),11.4% (inactive),91.9%,103%,-3.55% (inactive),2.1% (inactive),–,–,–,–,–,–
CCOC(=O)CSc1nc2ccccc2c(=O)n1NC(=O)c1ccccc1,120%,78% (inactive),120% (inactive),86.6% (inactive),87.4% (inactive),7% (inactive),80.4%,87.4%,-3.29% (inactive),-1.75% (inactive),–,–,–,–,–,–
CCN1CCN(c2nc(-c3cccnc3)nc3ccccc23)CC1,89%,94.5% (inactive),89% (inactive),101% (inactive),88.6% (inactive),-2.89% (inactive),91.5%,88.6%,-3.16% (inactive),-0.63% (inactive),–,–,–,–,–,–
O=C(CSc1nc2ccccc2nc1SCC(=O)N1CCOCC1)N1CCOCC1,100%,98% (inactive),100% (inactive),110% (inactive),95.7% (inactive),1.15% (inactive),94.5%,95.7%,-1.03% (inactive),0.17% (inactive),–,–,–,–,–,–
CC(=O)Nc1sc2c(c1C#N)CCCCC2,132%,113% (inactive),132% (inactive),82.2% (inactive),95.6% (inactive),5.43% (inactive),90.2%,95.6%,-4.93% (inactive),-2.54% (inactive),–,–,–,–,–,–
CCOC(=O)C1=C(C)NC(=O)C(C#N)C1c1ccco1 (stereo not given),104%,85% (inactive),104% (inactive),92.6% (inactive),90% (inactive),-0.555% (inactive),90.6%,90%,-4.8% (inactive),-1.31% (inactive),–,–,–,–,–,–
CC(=O)c1c(C)[nH]c(C(=O)NCc2cccs2)c1C,97%,90% (inactive),97% (inactive),93.8% (inactive),94.9% (inactive),11.2% (inactive),83.7%,94.9%,0.39% (inactive),-1.45% (inactive),–,–,–,–,–,–
COc1ccc(CCNC(=O)CN(c2ccccc2OC)S(C)(=O)=O)cc1,112%,99.5% (inactive),112% (inactive),93.5% (inactive),99.9% (inactive),15.6% (inactive),84.3%,99.9%,-2.08% (inactive),-1.48% (inactive),–,–,–,–,–,–
CC(=O)Nc1ccc(S(=O)(=O)n2cnc(C)c2)cc1,91%,93.5% (inactive),91% (inactive),102% (inactive),104% (inactive),3.98% (inactive),99.6%,104%,-0.53% (inactive),-5% (inactive),–,–,–,–,–,–
CCn1c(SCC(=O)Nc2ccc3c(c2)OCO3)nc2c(c1=O)SC(C)C2 (stereo not given),92.5%,102% (inactive),92.5% (inactive),81% (inactive),84.7% (inactive),1.51% (inactive),83.2%,84.7%,-4.67% (inactive),-2% (inactive),-7.09% (inactive),-23.1% (inactive),-2.42% (inactive),99.9% (inactive),96.8% (inactive),1.63% (inactive)
CSc1nc2ccc(Nc3nc(N4CCOCC4)nc(N4CCOCC4)n3)cc2s1,62.5%,106% (inactive),62.5% (inactive),18.5% (active),56.8% (inactive),-3.63% (inactive),60.5%,56.8%,3.08% (inactive),-0.5% (inactive),-4.93% (inactive),-5.7% (inactive),-5.72% (inactive),68% (inactive),66.5% (inactive),1.97% (inactive)
CC1Cc2ccccc2N1Cc1cc(=O)n2ccsc2n1 (stereo not given),102%,78.5% (inactive),102% (inactive),80.4% (inactive),74.7% (inactive),-17.9% (inactive),92.6%,74.7%,-2.99% (inactive),-6.98% (inactive),–,–,–,–,–,–
CCOc1ccccc1N1C(=O)c2ccc(C(=O)Nc3cccnc3)cc2C1=O,94.5%,94% (inactive),94.5% (inactive),88.2% (inactive),102% (inactive),2.08% (inactive),100%,102%,-1.6% (inactive),-2.13% (inactive),-15.8% (inactive),-21.7% (inactive),0.54% (inactive),107% (inactive),98.7% (inactive),3.15% (inactive)
O=c1/c(=C/c2ccco2)sc2nc(-c3ccccc3Br)nn12,97%,89.5% (inactive),97% (inactive),99.8% (inactive),92.4% (inactive),4.5% (inactive),87.9%,92.4%,-6.8% (inactive),1.64% (inactive),–,–,–,–,–,–
Cc1ccccc1C(=O)NC1CCN(Cc2nnnn2Cc2ccccc2)CC1,93.5%,78% (inactive),93.5% (inactive),91.3% (inactive),98.2% (inactive),2.56% (inactive),95.6%,98.2%,-4.46% (inactive),3.49% (inactive),–,–,–,–,–,–
CCCCN(CCCNC(=O)C1CCN(S(=O)(=O)CC)CC1)c1ccccc1,87%,89.5% (inactive),87% (inactive),97.3% (inactive),96.6% (inactive),-1.6% (inactive),98.2%,96.6%,-2.89% (inactive),-6.83% (inactive),–,–,–,–,–,–
CCn1cc(C(=O)N2CCN(C(=O)c3ccco3)CC2)c2cc(OC)c(OC)cc2c1=O,95%,84% (inactive),95% (inactive),91.3% (inactive),98.1% (inactive),0.175% (inactive),97.9%,98.1%,-4.61% (inactive),-2.36% (inactive),–,–,–,–,–,–
CCN(CC)C(=O)C1CCC(CNS(=O)(=O)c2cccc3cccnc23)CC1 (stereo not given),92%,97% (inactive),92% (inactive),89.9% (inactive),99.2% (inactive),2.08% (inactive),97.1%,99.2%,-1.87% (inactive),-2.3% (inactive),–,–,–,–,–,–
CC(NC(=O)NCCCC(=O)O)(C(F)(F)F)C(F)(F)F,104%,82% (inactive),104% (inactive),97.6% (inactive),105% (inactive),8.72% (inactive),96.5%,105%,-7.53% (inactive),1.59% (inactive),–,–,–,–,–,–
Cc1ccc(S(=O)(=O)C2(C(=O)N3CCCCCC3)CC2)cc1,96.5%,83% (inactive),96.5% (inactive),93.8% (inactive),107% (inactive),1.4% (inactive),105%,107%,-2.73% (inactive),-0.95% (inactive),–,–,–,–,–,–
Cc1ccc(CCNC(=O)C2CCCN2S(=O)(=O)c2ccc3c(c2)CCC(=O)N3)cc1 (stereo not given),87.5%,93.5% (inactive),87.5% (inactive),91.8% (inactive),101% (inactive),4.97% (inactive),96.2%,101%,-1.33% (inactive),11.2% (inactive),-8.07% (inactive),-8.79% (inactive),3.43% (inactive),101% (inactive),98.8% (inactive),2% (inactive)
Cc1cc(=O)oc(C)c1C(=O)O,102%,118% (inactive),102% (inactive),97.1% (inactive),92% (inactive),7.3% (inactive),84.7%,92%,-6.1% (inactive),9.34% (inactive),–,–,–,–,–,–
CC1CN(C2CCCCC2)c2nc3c(c(=O)[nH]c(=O)n3C)n2C1 (stereo not given),90.5%,95% (inactive),90.5% (inactive),86.1% (inactive),82.2% (inactive),-2.19% (inactive),84.4%,82.2%,-1.95% (inactive),7.3% (inactive),–,–,–,–,–,–
COc1cc2c(cc1OC)C(c1ccccc1O)N(C1CC(=O)N(c3ccccc3)C1=O)CC2 (stereo not given),113%,96.5% (inactive),113% (inactive),97.7% (inactive),99.8% (inactive),18.3% (inactive),81.5%,99.8%,-4.42% (inactive),-5.08% (inactive),–,–,–,–,–,–
O=C(NCc1cccs1)C1CC(c2ccccc2O)=NO1 (stereo not given),74%,78.5% (inactive),74% (inactive),63.4% (inactive),104% (inactive),16.5% (inactive),87.3%,104%,-3.73% (inactive),-0.33% (inactive),–,–,–,–,–,–
O=c1[nH]c(Nc2ccccc2)cc2ccccc12,94.5%,92% (inactive),94.5% (inactive),82.2% (inactive),101% (inactive),3.34% (inactive),97.9%,101%,2.5% (inactive),14.3% (inactive),–,–,–,–,–,–
CCN(c1ccc2c(c1)OCO2)S(=O)(=O)c1cc(Br)cc2c1N(C(=O)C1CC1)CC2,131%,92.5% (inactive),131% (inactive),89.6% (inactive),73.9% (inactive),11.9% (inactive),62%,73.9%,-10% (inactive),3.17% (inactive),-12.3% (inactive),-14.7% (inactive),-3.72% (inactive),72.4% (inactive),72% (inactive),3.91% (inactive)
